Compound activity (PubChem)
ALDH1A1 inh: inhibitors of human aldehyde dehydrogenase 1A1. actives 7.3% (n = 220,000). Potency, µM (doses to about 75.3 µM), inactives show top-dose activity, negative = inhibition, hits mostly inhibitors. Purified ALDH1A1, NADH fluorescence, propionaldehyde substrate. P00352;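 further: potency means the concentration at half of the fitted maximal effect; plate controls were no enzyme wells and a reference inhibitor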
IMPase inh: IMPase inhibition in cells; CHO-M1 cells, IP1 accumulation, HTRF TR-FRET ratio; 120,000 tested, under 10 active; P97697; inhibition (IP1 accumulation), % at 46.1 µM; active means well fitted curve in the direction sought with a large enough effect in the signal ratio, not every such curve was filed as active; inconclusive means small, poorly fitted or top-dose-only effect, or a change in a side signal; inactive means no such curve, though single readings can be large or run the other way; the % refers to the signal ratio;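 further: cells stimulated with carbachol in lithium chloride buffer; plate controls were DMSO basal wells for no effect and reference inhibitor wells for full effect; higher means more IMPase inhibition seen as more IP1 and lower FRET ratio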
Target sequence (P97697 whole entry, looked up): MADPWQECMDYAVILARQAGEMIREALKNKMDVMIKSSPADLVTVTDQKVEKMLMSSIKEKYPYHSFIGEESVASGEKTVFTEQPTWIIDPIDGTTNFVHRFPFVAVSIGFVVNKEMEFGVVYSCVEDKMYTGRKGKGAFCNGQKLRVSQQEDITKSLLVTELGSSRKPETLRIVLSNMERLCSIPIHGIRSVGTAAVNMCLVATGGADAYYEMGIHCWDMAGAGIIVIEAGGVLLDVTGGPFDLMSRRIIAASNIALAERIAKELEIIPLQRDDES
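In this qHTS, compounds (final up to 46 uM) act on CHO-M1 cells that are then activated through the M1 receptor with carbachol, in pH 7.4 buffer containing 50 mM LiCl, for 30 min. IP1 accumulation is quantified by the IP-One immunoassay.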
HPGD inh: blocks human HPGD enzyme activity; actives 4.3% (n = 150,000); purified HPGD, NADH fluorescence kinetic, PGE2 substrate; Potency, µM, for the others: top-dose activity change, negative = inhibition, hits mostly inhibitors; AID 894; P15428; further: potency means the concentration at half of the fitted maximal effect
Target sequence (P15428 whole entry, looked up): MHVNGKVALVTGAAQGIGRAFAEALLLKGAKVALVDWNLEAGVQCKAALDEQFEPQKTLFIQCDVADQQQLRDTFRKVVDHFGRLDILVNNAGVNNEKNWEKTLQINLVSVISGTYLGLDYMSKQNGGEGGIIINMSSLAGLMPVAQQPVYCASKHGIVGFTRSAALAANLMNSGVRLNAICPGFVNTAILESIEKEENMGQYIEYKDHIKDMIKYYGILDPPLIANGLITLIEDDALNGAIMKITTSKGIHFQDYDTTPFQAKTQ
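20 nM HPGD preincubated 15 min at room temperature with compound in 50 mM Tris-HCl pH 8, 0.01% Tween 20. Started with 1 mM NAD+ and 30 uM prostaglandin E2; NADH fluorescence (360/450 nm) read 5 times over 30-s intervals, last minus first.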
* = called active by the depositor; ? = inconclusive; . = no result given; ! = a repeat was not active; [ ] = dose if it differs, or a comment. Most compounds without a hit are left out; they make up all but 9% or so of the library. Unless noted, the call rests on the fitted dose curve; in most records, active means well fitted inhibition curve with a large enough effect (not every such curve was filed as active); inconclusive means small, poorly fitted or top-dose-only effect, or another doubt; inactive means no such curve, though single readings can be large or run the other way. Unless noted, on the % scale 0 is the no-effect control and ±100 the full control effect.

SMILES	ALDH1A1 inh	IMPase inh	HPGD inh
N#CC(Cl)(Cl)Cl	20µM*	.	-3%
C=CC(=O)OCC(CC)CCCC (stereo not given)	-4%	.	-5%
CCN1CCN(c2ccc(N)c(C)c2)CC1	2%	.	.
CCOP(=S)(OCC)Oc1cc(C)oc(=O)c1Cl	1µM*	.	.
CCOc1ccc(N2C(=O)NC(=O)/C(=C\c3cc(OC)c(OC)cc3[N+](=O)[O-])C2=O)cc1	11µM*	.	28µM*
C[C@@]12CC[C@H]3[C@@H](CCC4=C(O)C(=O)CC[C@]43C)[C@H]1CCC2=O	.	3	.
CCN(CC)C(=O)c1ccc(NC(=O)c2cccc(F)c2)cc1	1%	2	14µM*
ClC(Cl)=C(Cl)Cl	14%	.	-5%
CCOC(=O)CC(SP(=S)(OC)OC)C(=O)OCC (stereo not given)	?	.	-10%
COc1cc2c(cc1OC)[C@@]13CCN4C=C5CCO[C@H]6CC(=O)N2[C@@H]1C6[C@H]5C[C@H]43 (stereo not given in full)	11%[13.5 µM]	.	-9%
COc1cccc(N=Cc2c(O)n(Cc3ccco3)c(=O)[nH]c2=O)c1	3%	.	.
CC(=NCCCN1CCOCC1)c1c(O)n(-c2ccccc2C)c(=O)[nH]c1=O	14µM*	2	-8%
O=C1CC(N2CC=C(c3ccc(F)cc3)CC2)C(=O)N1c1ccc(F)cc1 (stereo not given)	?	8	-8%
Cc1ccc(O)c(C(=O)c2cc(C(=O)NCc3ccccc3)c(=O)n(Cc3ccccc3)c2)c1	?	14	-29%
COc1ccccc1N1C(=O)NC(=O)/C(=C\c2cnn(-c3ccccc3)c2)C1=O	8.9µM*	.	.
O=C1/C(=C\c2ccccc2)C[C@@]2(O)[C@H]3Cc4ccc(O)c5c4[C@@]2(CCN3CC2CC2)[C@@H]1O5	-3%	8	-14%
Cc1ccc(N2C(=O)/C(=C/N3CCN(C(=O)c4ccco4)CC3)C(=O)NC2=S)cc1C	?	7	-13%
Cc1ccc(CC2C(=O)N(C)C(=O)N(C)C2=O)s1	20µM*	-4	?
COc1ccc(/C=C2\C(=O)NC(=O)N(Cc3ccccc3)C2=O)c(OC)c1OC	10µM*	.	.
CN1[C@@H]2CC[C@H]1CC(OC(c1ccc(F)cc1)c1ccc(F)cc1)C2 (stereo not given in full)	11%	20	-9%
CCOP(=O)(OCC)C(NC(=O)c1ccccc1)C(Cl)(Cl)Cl (stereo not given)	-4%	.	-10%
C[C@H]1CC[C@@]2(NC1)O[C@@H]1C[C@@H]3[C@@H]4CC=C5C[C@@H](O)CC[C@]5(C)[C@@H]4CC[C@]3(C)[C@H]1[C@@H]2C	9%[13.5 µM]	.	-6%
ClC1=C(Cl)C2(Cl)C3C4CC(C5OC45)C3C1(Cl)C2(Cl)Cl (stereo not given)	4%	.	-2%
CCCCn1c(O)c(C(CC)=NC(C)c2ccccc2)c(=O)[nH]c1=O (stereo not given)	2%	9	-9%
CC(=O)NC(Cc1ccc(N(CCCl)CCCl)cc1)C(=O)NC(CC(C)C)C(=O)O (stereo not given)	2.2µM*	.	.
SMILES	ALDH1A1 inh	IMPase inh	HPGD inh
N[C@H](Cc1ccc(N(CCCl)CCCl)cc1)C(=O)O	.	0	.
COC(C/C=C/C=C/CC/C=C\CC(C)/C=C\C(=C/C(=O)O)CC(=O)O)/C(C)=C\C=C(/C)C(=O)O (stereo not given)	0%	.	.
CCCCCCCCCCCCCCCCOC[C@@H](COP(=O)([O-])OCC[N+](C)(C)C)OC(C)=O	5%	.	-6%
CCOc1c(Cl)cc(CNCCc2c[nH]c3ccccc23)cc1OC	3.5µM*	.	.
Cc1ccc(N)c(C(=O)c2ccccc2)c1	8%	6	-13%
CCOP(=O)(OCC)C(c1ccccc1)N(C)C=O (stereo not given)	18µM*	?	.
O[C@@H]1CCCC[C@@H]1N1CCC(c2ccccc2)CC1	-4%	.	.
c1csc(CN2CC[C@@]3(CCCNC3)C2)n1	22µM*	.	-13%
CN1C(=O)NC(=O)C2(Cc3ccccc3N3CCOCC32)C1=O (stereo not given)	-1%	-6	3%
CC(=O)OCC1=C(C(=O)O)N2C(=O)C(NC(=O)CCCC(N)C(=O)O)C2SC1 (stereo not given)	0%	.	-17%
CC(=O)[C@H]1[C@H](C#N)CC2C3CC=C4C[C@@H](O)CCC4(C)C3CCC21C (stereo not given in full)	-2%	.	-3%
CNc1ccc2oc(C[C@@H]3OC4(CC[C@@H]3C)O[C@H](C(C)C(=O)c3ccc[nH]3)[C@H](C)C[C@H]4C)nc2c1C(=O)O (stereo not given in full)	?	.	-19%
C=CCN1C(=O)/C(=C/c2ccc(N3CCOCC3)o2)C(=O)NC1=S	-6%	.	28µM*
CN1CC[C@@]2(CCCN(C(=O)Oc3ccccc3)C2)C1	-3%	.	-5%
CCCCC[C@@H](/C=C/C=C\CCCCCCCC(=O)O)OO	-8%	.	0%
CC(C)(O)C1O[C@H]2CC[C@@]3(C)[C@@](O)(CC[C@H]4Cc5c([nH]c6ccccc56)[C@@]43C)C2=CC1=O (stereo not given in full)	-7%	.	.
CCN1C[C@@]2(COC)C3[C@@H](OC)C4[C@@H]1[C@@]3(C1C[C@@]3(O)[C@H](OC(=O)c5ccccc5)C1[C@]4(OC(C)=O)[C@@H](O)[C@@H]3OC)[C@@H](OC)C[C@H]2O (stereo not given in full)	-1%	7	-2%
O[C@@H](Cc1ccncc1)C(Cl)(Cl)Cl	10%	2	1%
C[C@@H]1O[C@@H](OC2CC(O)C3(CO)C4C(CCC3(O)C2)C2(O)CCC(C3=CC(=O)OC3)C2(C)C[C@H]4O)[C@H](O)[C@H](O)[C@H]1O (stereo not given in full)	14%	.	-3%
O=C1NC(=O)C2(Cc3ccccc3N3CCCC32)C(=O)N1Cc1ccccc1 (stereo not given)	?	-5	-9%
COc1ccc(N(CC(=O)Nc2cccc(SC)c2)S(C)(=O)=O)cc1Cl	14µM*	9	?
CC1CC(=O)O1 (stereo not given)	9%	.	-1%
COc1cc(OC)c(OC)cc1/C=C1/C(=O)NC(=O)N(Cc2ccccc2)C1=O	5%	.	.
CCN(CC)c1ncnc2c1ncn2[C@@H]1O[C@H](COP(=O)(O)OP(=O)(O)C(Br)(Br)P(=O)(O)O)[C@@H](O)[C@H]1O	-5%	.	-5%
O=C(c1cnccn1)N1CCC2(CC1)CN(Cc1ccncc1)C2	-14%	.	0%
SMILES	ALDH1A1 inh	IMPase inh	HPGD inh
COc1ccccc1[N+](=O)[O-]	25µM*	.	-6%
O=[N+]([O-])c1ccc(N2CCNCC2)cc1N1CCCCCC1	4.5µM*	.	.
CC1(C)S[C@@H]2[C@H](N)C(=O)N2C1C(=O)O (stereo not given in full)	0%	.	-11%
COc1ccc2c(c1)[nH]c1c(C)nccc12	5.6µM*	-1	?
C[C@@]12CC[C@H]3[C@@H](CC[C@@H]4C[C@H]5S[C@H]5C[C@]43C)[C@H]1CC[C@H]2O	-2%[20.9 µM]	-5[20.6 µM]	-1%
O=C1NC(=S)N(Cc2ccco2)C(=O)/C1=C\c1cccs1	18µM*	.	.
Cl/C=C/CCl	-3%	.	-5%
O=S1OCC2C(CO1)C1(Cl)C(Cl)=C(Cl)C2(Cl)C1(Cl)Cl (stereo not given)	3%	.	-4%
CC(=O)Nc1ccc(S(=O)(=O)N(C)CCOCc2ccccc2)cc1	?	-7	-7%
O=c1[nH]c(=O)n(Cc2ccco2)c(O)c1/C=N/N1CCCCC1	?	-2	-19%
Nc1ccc2cc(Br)ccc2c1	18µM*	.	.
